The text below walks through data of PubChem BioAssay (Tox21).

Experiment [1] in a line: qHTS assay to identify small molecule antagonists of the glucocorticoid receptor (GR) signaling pathway - cell viability counter screen (AID 720693). Note: nearly all actives have a fitted effect of over 55% in size. Note: potency is the fitted concentration of half-maximal effect. A general note: qHTS replaces the single test concentration by a dilution series.
A short description of experiment [2]: qHTS assay for identifying genotoxic compounds that show differential cytotoxicity against isogenic chicken DT40 cell lines with known DNA damage response pathways - wild type cell line (AID 743012). Note: nearly all actives have a fitted effect of over 60% in size. Note: potency is the fitted concentration of half-maximal effect. Put shortly: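 Cytotoxicity in repair-proficient parental chicken DT40 cells serves as the comparator for Rad54/Ku70- and Rev3-deficient lines. Cells were exposed to compounds for 40 h at 37 C/5% CO2, and ATP-based luminescence (CellTiter-Glo) measured viability.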

Experiment [3] is described as follows: qHTS assay for identifying genotoxic compounds that show differential cytotoxicity against isogenic chicken DT40 cell lines with known DNA damage response pathways - Rev3 mutant cell line (AID 743014). Note: nearly all actives have a fitted effect of over 55% in size. Note: potency is the fitted concentration of half-maximal effect.
The nature of experiment [4]: qHTS assay for identifying genotoxic compounds that show differential cytotoxicity against isogenic chicken DT40 cell lines with known DNA damage response pathways - Rad54/Ku70 mutant cell line (AID 743015). Note: nearly all actives have a fitted effect of over 60% in size. Note: potency is the fitted concentration of half-maximal effect.
Experiment [5] can be described thus: qHTS assay to identify small molecule antagonists of the androgen receptor (AR) signaling pathway - cell viability counter screen (AID 743033; note: nearly all actives have a fitted effect of over 45% in size; note: potency is the fitted concentration of half-maximal effect).
Experiment [6] can be described thus: qHTS assay to identify small molecule antagonists of the androgen receptor (AR) signaling pathway using the MDA cell line - cell viability counter screen (AID 743041; note: nearly all actives have a fitted effect of over 45% in size). Put shortly:
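Compound exposure lasted 16 h at 37C in MDA-kb2 AR-luc cells stimulated with R1881. Protease-based CellTiter-Fluor reagent was applied for the final 30 min and fluorescence measured.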

Experiment [7] can be described thus: qHTS assay to identify small molecule antagonists of the thyroid receptor (TR) signaling pathway (AID 743065). For activity, negative = inhibition: series mostly up to about 70 µM. Note: nearly all actives have a fitted effect of over 55% in size. Note: potency is the fitted concentration of half-maximal effect. An outline of the steps:
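GH3.TRE-Luc rat pituitary cells (two TREs driving luciferase) were dosed with compound, then stimulated with 1 nM T3 (final) for 23.5 h at 37 C. ONE-Glo luminescence was the read-out, with CellTiter-Fluor fluorescence as the cytotoxicity counter-screen.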

Experiment [8] relates to thyroid hormone receptor (rat, GH3 cells). The experiment in a line: qHTS assay to identify small molecule agonists of the thyroid receptor (TR) signaling pathway (AID 743066; calls by dose curve).
For experiment [9], the target named is Estrogen receptor (Homo sapiens) (UniProt P03372). The experiment can be described thus: qHTS assay to identify small molecule antagonists of the estrogen receptor alpha (ER-alpha) signaling pathway (AID 743069; active = well fitted curve in the direction sought with a large enough effect in the signal ratio in the repeat runs, not every such curve was filed as active; inconclusive = weak or mixed curves, or effect the other way; inactive = no such curve, though single readings can be large or run the other way; the % refers to the signal ratio; note: potency is the fitted concentration of half-maximal effect). Put shortly:
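In this cell-based reporter format, GripTite HEK293 cells harbouring ER-alpha-UAS-bla were grown overnight with 2% charcoal-stripped FBS, dosed with DMSO-dissolved compounds, then challenged with 17beta-estradiol. After 18 hr at 37C, beta-lactamase activity was detected by FRET fluorescence.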

Experiment [10] is described as follows: qHTS assay to identify small molecule antagonists of the estrogen receptor alpha (ER-alpha) signaling pathway - cell viability counter screen (AID 743074; calls by dose curve; note: nearly all actives have a fitted effect of over 45% in size).
For experiment [11], the target named is Estrogen receptor (Homo sapiens) (UniProt P03372). The experiment in a line: qHTS assay to identify small molecule agonists of the estrogen receptor alpha (ER-alpha) signaling pathway (AID 743075; calls by dose curve).
Sequence of Estrogen receptor (Homo sapiens) (P03372 whole entry, looked up): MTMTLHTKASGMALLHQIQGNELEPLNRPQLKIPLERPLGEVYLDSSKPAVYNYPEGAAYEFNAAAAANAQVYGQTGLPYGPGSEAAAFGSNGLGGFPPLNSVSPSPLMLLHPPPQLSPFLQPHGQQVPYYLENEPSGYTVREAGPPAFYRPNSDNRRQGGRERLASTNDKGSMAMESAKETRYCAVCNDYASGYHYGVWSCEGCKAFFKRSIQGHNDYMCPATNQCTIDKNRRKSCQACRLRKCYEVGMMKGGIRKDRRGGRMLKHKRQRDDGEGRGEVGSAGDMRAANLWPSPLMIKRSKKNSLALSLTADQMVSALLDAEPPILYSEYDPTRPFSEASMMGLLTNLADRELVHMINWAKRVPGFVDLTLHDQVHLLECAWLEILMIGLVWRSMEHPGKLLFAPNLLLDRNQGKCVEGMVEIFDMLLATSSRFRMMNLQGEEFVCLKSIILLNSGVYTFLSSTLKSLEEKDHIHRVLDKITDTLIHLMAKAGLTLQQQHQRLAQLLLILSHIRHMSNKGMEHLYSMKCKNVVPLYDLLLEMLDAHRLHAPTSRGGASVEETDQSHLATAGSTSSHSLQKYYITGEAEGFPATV
Experiment [12] shares this target. The experiment can be described thus: qHTS assay to identify small molecule agonists of the estrogen receptor alpha (ER-alpha) signaling pathway using the BG1 cell line (AID 743079). Note: nearly all actives have a fitted effect of over 20% in size. Note: potency is the fitted concentration of half-maximal effect.
Experiment [13] can be described thus: qHTS assay to identify small molecule antagonists of the estrogen receptor alpha (ER-alpha) signaling pathway using the BG1 cell line (AID 743080; calls by dose curve;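 note: BG1 cells stimulated with 17beta-estradiol alongside compound; series mostly up to about 70 µM; nearly all actives have a fitted effect of over 25% in size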). An outline of the steps:
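Luminescence from a 4×ERE-luciferase reporter in BG1-Luc-4E2 cells served as read-out. Cells, pre-cultured 5 days in stripped-serum phenol-red-free medium, were exposed to compound with 17beta-estradiol co-stimulation for 21.5 h at 37 C.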

Experiment [14] is described as follows: qHTS assay to identify small molecule antagonists of the estrogen receptor alpha (ER-alpha) signaling pathway using the BG1 cell line - cell viability counter screen (AID 743081).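 Note: compound given together with 17beta-estradiol as the ER stimulus; series mostly up to about 70 µM; nearly all actives have a fitted effect of over 45% in size.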
The next experiment has as its target Aromatase (Homo sapiens) (UniProt P11511). The experiment in a line: qHTS assay to identify aromatase inhibitors (AID 743083). For activity, negative = inhibition: series mostly up to about 70 µM. Note: nearly all actives have a fitted effect of over 55% in size. Note: potency is the fitted concentration of half-maximal effect.
Experiment [15] in a line: qHTS assay to identify small molecule antagonists of the thyroid receptor (TR) signaling pathway - cell viability counter screen (AID 743064). Note: nearly all actives have a fitted effect of over 50% in size. Note: potency is the fitted concentration of half-maximal effect. Put shortly: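 Counter screen for cytotoxicity: compound plus T3 (1 nM final) on GH3.TRE-Luc cells, 23.5 h at 37 °C, then fluorescence viability readout with CellTiter-Fluor.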

A number with no mark means an inactive call. The source made the active and inactive calls. Unless noted, calls come from the whole dose curve; as a rule, active = well fitted curve in the direction sought with a large enough effect in the repeat runs; inconclusive = weak or mixed curves; inactive = no such curve, though single readings can be large; an effect the other way counts as inactive or inconclusive.
% is set by controls: 0 for no effect and ±100 for the full control effect.

Sequence of Aromatase (Homo sapiens) (P11511 whole entry, looked up): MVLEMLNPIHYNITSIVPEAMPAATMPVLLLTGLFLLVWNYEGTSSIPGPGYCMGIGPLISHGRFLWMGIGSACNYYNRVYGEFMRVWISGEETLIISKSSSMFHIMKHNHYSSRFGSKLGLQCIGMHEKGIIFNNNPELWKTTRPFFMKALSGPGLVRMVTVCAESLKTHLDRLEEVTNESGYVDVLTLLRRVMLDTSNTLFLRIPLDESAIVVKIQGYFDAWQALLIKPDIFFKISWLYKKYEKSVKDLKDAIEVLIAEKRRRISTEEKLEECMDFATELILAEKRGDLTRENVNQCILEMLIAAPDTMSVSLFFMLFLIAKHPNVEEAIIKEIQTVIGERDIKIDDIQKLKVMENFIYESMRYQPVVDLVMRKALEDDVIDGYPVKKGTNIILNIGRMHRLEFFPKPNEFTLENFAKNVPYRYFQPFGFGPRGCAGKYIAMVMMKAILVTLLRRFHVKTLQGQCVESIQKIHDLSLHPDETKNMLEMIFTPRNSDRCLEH

Take `CCCCCCCCO[C@@H]1O[C@H](CO)[C@@H](O)[C@H](O)[C@H]1O`: the Potency entry in experiment [1], in [2], in experiment [3], in [4], in experiment [5] and in experiment [6] was “inactive” in each case. The Potency entry in experiment [7], in experiment [8], in experiment [9], in experiment [10], in [11] and in experiment [12] was “inactive” in each case. Moreover, the Potency result (in experiment [13]; in experiment [14]; in the experiment with Aromatase (Homo sapiens)) was “inactive” each time.
As for `CC1OC(=O)C(C)OC1=O` (stereo unspecified), the Potency entry in experiment [1], in experiment [2], in [3], in experiment [4], in [5] and in experiment [6] was “inactive” each time. Moreover, the Potency entry in experiment [7], in experiment [8], in experiment [10], in experiment [11], in experiment [13] and in experiment [14] was “inactive” throughout. Also, the Potency result with Aromatase (Homo sapiens) is “inactive”.
Turning to `C/C=C/C(=O)CC`, the Potency entry in experiment [1], in experiment [2], in [3], in experiment [4], in experiment [5] and in experiment [6] was “inactive” throughout. Also, the Potency entry (in [7]; in experiment [12]; in [13]; in experiment [14]; with Aromatase (Homo sapiens)) was “inactive” each time. Also, the activation is 0.0391% [at 18 µM] in experiment [8] and -0.96% [at 14.9 µM] in experiment [11]. Moreover, the activity, negative = inhibition in [9] is 9.39% [at 15 µM]. Also, in [10], the activity, negative = cytotoxicity is -6.1% [at 15 µM].
As for `CC(C)(CO)[N+](=O)[O-]`, the Potency entry in [1], in experiment [2], in experiment [3], in experiment [4], in experiment [5] and in experiment [6] was “inactive” in each case. The Potency entry (in experiment [15]; in [7]; in [8]; in experiment [14]; with Aromatase (Homo sapiens)) was “inactive” each time.
Consider `CN(Cc1ccc(C(C)(C)C)cc1)Cc1cccc2ccccc12`, for which the Potency result in experiment [1], in [2], in experiment [3], in experiment [4], in experiment [5] and in [6] was “inactive” each time. Further, the Potency result in [8], in [9], in experiment [10], in [11], in [12] and in experiment [13] was “inactive” throughout. In addition, the Potency result (in [14]; with Aromatase (Homo sapiens)) was “inactive” each time.
For `Clc1ccc(Cn2c(CN3CCCC3)nc3ccccc32)cc1`, the Potency result in experiment [1], in experiment [5], in experiment [6], in experiment [8], in [10] and in experiment [14] was “inactive” each time. The Potency entry with Aromatase (Homo sapiens) is “inactive”. For the same compound, the Potency was 4.03 µM (active) in experiment [2], 2.54 µM (active) in experiment [3], 7.17 µM (active) in experiment [4] and 11.4 µM (active) in experiment [7].
In the case of `CNCCCCOc1ccccc1Cc1ccccc1`, the Potency result in experiment [1], in [5], in [6], in experiment [10], in [11] and in [12] was “inactive” throughout. Moreover, the Potency result in experiment [13] and in experiment [14] was “inactive” in each case. The Potency was 4.22 µM (active) in [2]; 3.35 µM (active) in experiment [3]; 5.31 µM (active) in experiment [4]; 11.9 µM (active) in experiment [15]; 11.9 µM (active) in experiment [7].
With `CCc1c(C(=O)NN2CCCCC2)nn(-c2ccc(Cl)cc2Cl)c1-c1ccc(Br)cc1`, the Potency was 12.3 µM (active) in experiment [1]; 13.7 µM (active) in experiment [2]; 15.4 µM (active) in [3]; 13.7 µM (active) in experiment [4]; 15.4 µM (active) in experiment [15]; 8.63 µM (active) in experiment [7]. Also, in [12], the Potency was 27.3 µM (active). Further, the Potency entry in experiment [5], in [6], in [10], in experiment [11] and in experiment [14] was “inactive” throughout.
For the compound `C=C(C)C(=O)OCCOCC`, the Potency result in experiment [1], in experiment [2], in [3], in [4], in experiment [5] and in experiment [6] was “inactive” throughout. For the same compound, the Potency result in experiment [15], in [8], in experiment [9], in experiment [10], in experiment [11] and in [12] was “inactive” in each case. In addition, the Potency result (in [13]; in experiment [14]; with Aromatase (Homo sapiens)) was “inactive” each time.
Consider `O=C(O)c1ccccc1Cl`, for which the Potency result in [1], in experiment [2], in experiment [3], in [4], in experiment [5] and in experiment [6] was “inactive” throughout. In addition, the Potency result (in [15]; in experiment [8]; in experiment [10]; in experiment [14]; with Aromatase (Homo sapiens)) was “inactive” throughout.
Consider `CC(CSC(=O)c1ccccc1)C(=O)N1C[C@@H](Sc2ccccc2)C[C@H]1C(=O)O` (stereo partly specified), for which the Potency result in experiment [1], in experiment [2], in experiment [3], in experiment [4], in experiment [5] and in [6] was “inactive” each time. Besides, the Potency entry in experiment [15], in experiment [8], in experiment [9], in experiment [10], in experiment [11] and in experiment [12] was “inactive” throughout. Moreover, the Potency result (in [13]; in experiment [14]; with Aromatase (Homo sapiens)) was “inactive” in each case.
`O=C(O)c1ccc(S(=O)(=O)O)cc1C(=O)O`: the Potency entry in experiment [1], in [2], in experiment [3], in experiment [4], in [5] and in [6] was “inactive” each time. Further, the Potency entry in [7], in experiment [8], in experiment [9], in experiment [10], in experiment [11] and in experiment [12] was “inactive” each time. Further, the Potency entry (in [13]; in experiment [14]; in the experiment with Aromatase (Homo sapiens)) was “inactive” throughout.
On to `CNC(=O)CN(CCN(CCN(CC(=O)[O-])CC(=O)NC)CC(=O)[O-])CC(=O)[O-].O.[Gd+3]`, for which the Potency result in experiment [1], in experiment [2], in experiment [3], in experiment [4], in experiment [5] and in experiment [15] was “inactive” throughout. For the same compound, the Potency result in [8], in experiment [9], in experiment [10], in experiment [11], in experiment [12] and in experiment [13] was “inactive” throughout. Also, the Potency entry (in experiment [14]; in the experiment with Aromatase (Homo sapiens)) was “inactive” in each case.
In the case of `CC[N+](C)(CC)CCOC(=O)C(O)(c1ccccc1)C1CCCCC1` (stereo unspecified), the Potency entry in experiment [1], in experiment [2], in experiment [3], in [4], in experiment [5] and in experiment [7] was “inactive” each time. The Potency result in experiment [8], in experiment [9], in experiment [10], in experiment [11], in experiment [13] and in [14] was “inactive” throughout. Further, in the experiment with Aromatase (Homo sapiens), the Potency entry is “inactive”.
Regarding `CN(C)c1ccc(CCO)cc1`, the Potency result in experiment [1], in experiment [2], in experiment [3], in experiment [4], in experiment [5] and in [7] was “inactive” throughout. Also, the Potency entry in [8], in experiment [10], in [11], in [12], in [13] and in experiment [14] was “inactive” in each case. Further, the Potency result with Aromatase (Homo sapiens) is “inactive”.
With `C=CC(=O)OCCOCCOC(=O)C=C`, the Potency result in experiment [1], in experiment [8] and in experiment [11] was “inactive” each time. Further, the Potency in experiment [2] is 9.73 µM (active); in [3] it was 6.14 µM (active); in [4], 9.73 µM (active); in experiment [5], 39.1 µM (active); in experiment [7], 68.9 µM (active); in [9] it was 61.9 µM [inconclusive] (active). The results for the Potency (in experiment [12]; with Aromatase (Homo sapiens)) were 6.14 µM (active) and 13.7 µM (active), respectively.
